Assay results reported in the supplement of paper PMC3334620.
In all, about 33,000 sequences were measured (“E-score (-0.5 to 0.5)”: median about -0.032, highest 2% from about 0.36 on). Shown is part of a subset that was picked to be rich in the highest values.

These sequences were tested against T1, Sko1 (UniProt Q02100) (assay: PBM E-score (8-mer binding enrichment) (E-score (-0.5 to 0.5)); higher = stronger / more preferred TF binding). Conditions: protein concentration: 200 nM; construct: GST-full length.
T1 sequence: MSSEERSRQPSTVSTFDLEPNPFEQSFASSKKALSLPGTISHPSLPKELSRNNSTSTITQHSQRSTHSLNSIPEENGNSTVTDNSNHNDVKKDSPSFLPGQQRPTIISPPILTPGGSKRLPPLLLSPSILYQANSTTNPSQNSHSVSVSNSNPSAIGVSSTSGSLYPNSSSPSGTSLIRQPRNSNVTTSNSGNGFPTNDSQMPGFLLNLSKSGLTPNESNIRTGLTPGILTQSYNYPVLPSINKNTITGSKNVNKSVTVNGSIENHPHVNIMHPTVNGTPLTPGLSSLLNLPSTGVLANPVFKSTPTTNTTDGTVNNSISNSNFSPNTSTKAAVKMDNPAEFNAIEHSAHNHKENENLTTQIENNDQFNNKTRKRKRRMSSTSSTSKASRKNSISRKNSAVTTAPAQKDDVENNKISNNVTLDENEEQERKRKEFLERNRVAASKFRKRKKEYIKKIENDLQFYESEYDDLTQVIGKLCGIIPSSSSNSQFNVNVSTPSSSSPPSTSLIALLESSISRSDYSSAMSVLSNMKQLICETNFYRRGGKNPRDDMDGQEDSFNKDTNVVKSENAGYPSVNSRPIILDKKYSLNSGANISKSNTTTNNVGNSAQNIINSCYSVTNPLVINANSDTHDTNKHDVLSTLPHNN
In short: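 Yeast transcription factors, full-length or as DNA-binding domains, were expressed with a GST tag using PURExpress in vitro transcription/translation. At about 100-200 nM they were applied to universal all-10-mer Agilent arrays, double-stranded by primer extension on fresh or once-stripped slides. Fluorescent anti-GST detected bound protein, and masliner normalised the scans. E-scores for ungapped eight-base words, pooled with reverse complements, came from the Universal PBM Analysis Suite.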

Row | Sequence | PBM E-score
1 | ACGTGTAA | 0.386
2 | GTCATTAA | 0.393
3 | CCGTCACC | 0.101
4 | ACATTACT | 0.0825
5 | CATCTTAC | 0.228
6 | ATTGGCAA | 0.134
7 | AAGTACGT | 0.44
8 | GGGCAGAC | -0.242
9 | ATTAGGTC | 0.207
10 | CACGTAAG | 0.448
11 | ACCTAACA | 0.056
12 | ACACGTTA | 0.318
13 | CTAGGGAG | -0.148
14 | ACGTATAT | 0.453
15 | GCTCTAAA | 0.0432
16 | AGTATTAG | 0.00871
17 | ACACGTAG | 0.433
18 | ACGTATTC | 0.471
19 | AACGTTCA | 0.0648
20 | TCCCGACA | -0.139
21 | GATCAGCA | -0.0416
22 | TTCATAAA | 0.0982
23 | TACGGTGA | 0.0938
24 | ACGTACTA | 0.426
25 | ACTAACTA | -0.0162

Row | Sequence | PBM E-score
26 | GTAGCGGA | -0.0973
27 | ACCCGTAC | -0.107
28 | AGCGTACG | 0.214
29 | CAAAGAAG | -0.00535
30 | AGTACGGC | -0.101
31 | AGTGCGTC | 0.225
32 | AACTAACA | 0.124
33 | CCGTAGTC | -0.266
34 | CAACGTCC | -0.0395
35 | TACGTAGA | 0.452
36 | TTACGAAA | 0.396
37 | CTTCAGCA | -0.0157
38 | GTGCCAAA | -0.0151
39 | ACTAAAGG | -0.0392
40 | ACGCGTGA | 0.32
41 | CGAGCCTC | -0.324
42 | ACCCGTAA | -0.00679
43 | CCAGTGGG | -0.107
44 | ATTCGTAA | 0.433
45 | CCTTAAAA | 0.101
46 | ACGTCGAG | 0.254
47 | AAAACGTT | 0.207
48 | CTTTCATA | 0.257
49 | AAGTATGG | 0.023
50 | ACCCGCGG | -0.0735

Row | Sequence | PBM E-score
51 | AGGTACAG | -0.145
52 | CTGGCGTA | 0.138
53 | AAACGTAT | 0.429
54 | AACGTATC | 0.353
55 | TACCCTGA | -0.126
56 | CGACGTTC | -0.0745
57 | AGTCACGC | 0.167
58 | CGTATGAC | 0.445
59 | CAGACCAC | -0.0177
60 | GGCGCCAA | -0.179
61 | GGCAGCAC | -0.103
62 | ACCTAGCG | -0.0355
63 | AAGTGTAT | 0.0856
64 | AGTCACCA | -0.269
65 | CCGACCGG | -0.294
66 | AGCACATA | 0.0436
67 | TCGTAACA | 0.275
68 | TACGTCAA | 0.479
69 | ATGTGTTG | 0.203
70 | ATCTGGGA | -0.147
71 | TAATTCTA | 0.227
72 | CTCTTACA | -0.0812
73 | CGTGAATC | 0.13
74 | CGTTTAAA | 0.277
75 | ACGTTAAG | 0.325

Row | Sequence | PBM E-score
76 | AATCGACG | 0.295
77 | ATGTCAAT | 0.226
78 | AACTCTCA | 0.0877
79 | CACGATCG | 0.0307
80 | GGCTCACA | -0.118
81 | CGTCATCC | 0.475
82 | AAGTATCG | -0.0131
83 | GAGCTAGA | -0.11
84 | CCGTGTCA | -0.186
85 | AAGCGTAA | 0.241
86 | AGCGTGAT | 0.147
87 | GAAACCCC | -0.221
88 | ATCATCAC | 0.334
89 | ACGTACCG | 0.372
90 | GCACTGCA | 0.0142
91 | CCTACGTC | 0.427
92 | CATGACGC | 0.465
93 | GAAAATGC | 0.0279
94 | CATACGAA | 0.308
95 | ACGTTTCG | 0.347
96 | AGTAATCA | 0.0126
97 | CACGTCTA | 0.314
98 | CCACGCAG | 0.057
99 | CCGTTATC | -0.00855
100 | ACTTAAAA | 0.241

Row | Sequence | PBM E-score
101 | AGAGGGCT | -0.406
102 | AACACGTC | 0.401
103 | AGGCACAA | -0.0774
104 | ACGTGTAG | 0.367
105 | AAGTCACA | 0.0509
106 | AGACTCAC | -0.129
107 | GCTAGCCC | -0.26
108 | ATATGACA | 0.243
109 | AGGGTTGG | 0.0955
110 | AGCGTCAT | 0.445
111 | AAAGCGGT | -0.0789
112 | AATGCGTC | 0.185
113 | AAGTGATC | 0.112
114 | CCCACGGC | -0.145
115 | TAGGCTCA | -0.19
116 | CTTGCGGA | -0.261
117 | AAATGACG | 0.481
118 | GATCGTAA | 0.281
119 | GTCGTCAA | 0.239
120 | AAACCTAG | -0.0586
121 | ATTACATG | 0.324
122 | ATTCGTCA | 0.464
123 | CTTGACGC | 0.262
124 | GCAGTCAA | -0.262
125 | ACGTACAG | 0.415

Row | Sequence | PBM E-score
126 | CTGCGTAA | 0.397
127 | GGTAACAC | 0.0477
128 | AGTCACAG | -0.0124
129 | ACCGGGTG | -0.224
130 | CCGTCTGC | -0.109
131 | GCGGTCCA | -0.323
132 | AAACGTCT | 0.341
133 | ACACGAAT | 0.233
134 | TCACTGCA | 0.175
135 | ATACGCAA | 0.447
136 | GTCGTACA | 0.0687
137 | ATCACGCG | 0.254
138 | CTTCGAAG | -0.208
139 | TATTACAA | 0.221
140 | ACGTCAGC | 0.48
141 | GTAACCTA | 0.192
142 | CTGATCCC | -0.269
143 | CCGGATTC | -0.0976
144 | CACATACG | 0.276
145 | TAAACGAA | 0.116
146 | AACCTTCT | -0.298
147 | ACCGGCCT | -0.0244
148 | GCAAACCA | -0.0509
149 | GCATGCCA | -0.187
150 | GAACCTCA | -0.069

Row | Sequence | PBM E-score
151 | AACTCTAT | -0.186
152 | GCATAAAC | 0.166
153 | CTACATCA | 0.375
154 | CTATGTCA | 0.338
155 | GGTAATCA | 0.0412
156 | CAGTCTTC | -0.187
157 | CGTATATC | 0.319
158 | GCGACGAA | 0.0338
159 | TACACGTA | 0.453
160 | CACTTGAC | 0.186
161 | TCCCAAGA | -0.166
162 | AGTGCAGA | -0.0919
163 | CATCCCTC | -0.245
164 | AGTTGCAA | 0.219
165 | AAACACGA | 0.163
166 | GCTTACGA | 0.238
167 | TATAGAAA | 0.0683
168 | GCAACCGC | -0.139
169 | TCCCAAAA | -0.048
170 | AAACGTAG | 0.393
171 | ACGTACCA | 0.444
172 | ACGTATGA | 0.473
